Compounds with a hit are over-represented: about 7.3% of the library has one in this group of screens.
FLuc modulator = qHTS profiling assay for firefly luciferase inhibitor/activator using purifed enzyme and Km concentrations of substrates (counterscreen for miR-21 project); 360,000 tested, 6.9% active; Potency, µM (series often up to 57.5 µM), for inactives: top-dose activity change, negative = inhibition, actives largely listed as inhibitors; purified FLuc, Km substrates, luminescence inhibition;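 note: plate controls were vehicle for no effect and reference inhibitor for full effect; nearly all actives have a fitted effect of over 55% in size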
Target sequence (P08659 whole entry, looked up): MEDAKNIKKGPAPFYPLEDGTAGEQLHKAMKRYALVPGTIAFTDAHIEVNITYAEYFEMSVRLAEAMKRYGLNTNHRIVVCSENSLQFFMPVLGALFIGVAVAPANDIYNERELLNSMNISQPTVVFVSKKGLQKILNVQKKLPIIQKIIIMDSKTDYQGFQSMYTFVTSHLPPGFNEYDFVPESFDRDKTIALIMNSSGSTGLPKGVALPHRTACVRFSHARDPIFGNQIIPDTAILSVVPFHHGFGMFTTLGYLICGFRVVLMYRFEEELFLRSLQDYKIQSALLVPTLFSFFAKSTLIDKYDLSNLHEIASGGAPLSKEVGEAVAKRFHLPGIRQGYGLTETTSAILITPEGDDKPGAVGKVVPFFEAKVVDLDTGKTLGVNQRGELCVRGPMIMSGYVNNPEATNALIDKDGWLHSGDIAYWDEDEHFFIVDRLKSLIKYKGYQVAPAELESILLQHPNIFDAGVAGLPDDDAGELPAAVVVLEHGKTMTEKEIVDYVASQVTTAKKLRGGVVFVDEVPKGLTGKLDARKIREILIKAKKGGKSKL
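Purified P. pyralis luciferase, 10 nM final, with Km-level 10 uM D-luciferin and 10 uM ATP in 50 mM Tris acetate pH 7.5, 10 mM Mg acetate, 0.01% Tween-20, 0.05% BSA; 6-point qHTS titration about 60 µM downward; luminescence read.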
Rab9 promoter act = qHTS Assay for Rab9 Promoter Activators | Potency, µM (titrated, usually from 9.22 µM), without a hit: top-dose activation, negative = inhibition, hits mostly activators | AID 485297, 2010 | Huh7 Rab9 promoter-luciferase reporter, luminescence, 24 h | 320,000 tested, 2.8% active; note: % of control where 0% means no effect; nearly all actives have a fitted effect of over 60% in size
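Cells were plated at 1500 per well in reduced-serum medium with 10% FBS and left 2 h. Compound in DMSO was then added for 24 h at 37 °C. Reporter signal was read by luminescence after 10 min with luciferase detection reagent.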
ELG1 genotoxic = qHTS screen for small molecules that induce genotoxicity in human embryonic kidney (HEK293T) cells expressing luciferase-tagged ELG1; HEK293T ELG1-luciferase reporter, luminescence, 16 h; Potency, µM (top dose mostly 46 µM), for inactives: at the top dose activity change, positive = activation, usual class: activators; 330,000 tested, 1.3% active; AID 504466, 2011; note: % of control where 0% means no effect; nearly all actives have a fitted effect of over 60% in size
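Reporter readout depends on ELG1 protein level, which increases with genetic stress. After 16 hr compound exposure at 37 °C, luciferase activity was quantified using ONE-Glo.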
Luc counter = Counterscreen for Luciferase (Kinase-Glo TM) Inhibition. Kinase-Glo luciferase, ATP luminescence, 8 min. Potency, µM (titrated, usually from 38.3 µM), without a hit: top-dose activity change, negative = inhibition, most hits filed as inhibitors. Luciferin 4-monooxygenase (Photuris pensylvanica), Q27757. 200,000 tested, 0.28% active. AID 1379, 2008; note: % is set by controls: 0 for no effect and ±100 for the full control effect; nearly all actives have a fitted effect of over 60% in size
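Substrate mix (final 50 mM imidazole pH 7.2, 50 mM KCl, 7 mM MgCl2, 10 uM ATP, 0.01% Tween 20, 0.05% BSA) plus pin-tool compound, then Kinase-Glo detection mix; 8 min ambient, luminescence read.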
SMN2 splice enh = qHTS Assay for Enhancers of SMN2 Splice Variant Expression; 210,000 tested, 2.8% active; Potency, µM (titrated, usually from 46.1 µM), inactives show at the highest dose activity change, positive = activation, most hits filed as activators; HEK293 SMN2-luciferase splicing reporter, luminescence, 30-36 h; note: % of control where 0% means no effect; nearly all actives have a fitted effect of over 55% in size
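HEK293 cells carry an SMN2 minigene-luciferase reporter in which exon 7 inclusion puts luciferase in frame. Cells were seeded at 2000 cells/well, attached for 10-12 hours, then exposed to compounds for 30-36 hours at 37C before ONE-Glo luminescence.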
NPC1 promoter act = qHTS Assay for NPC1 Promoter Activators | 320,000 tested, 2.4% active | Huh7 NPC1 promoter luciferase reporter, 24 h | AID 485313, 2010 | Potency, µM (series often up to 9.22 µM), for the others: at the top dose activation, actives largely listed as activators; note: % of control where 0% means no effect; nearly all actives have a fitted effect of over 60% in size
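NPC1 promoter–luciferase Huh7 cells; 24 h compound; luminescence.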
Active calls of the source: *; ? = inconclusive; . = no result given; [ ] = remark or other dose. Calls come from the whole dose curve; as a rule, active = well fitted curve in the direction sought with a large enough effect; inconclusive = small, poorly fitted or top-dose-only effect, or another doubt; inactive = no such curve, though single readings can be large; an effect the other way counts as inactive or inconclusive. Potency is the fitted concentration of half-maximal effect.

SMILES | FLuc modulator | Rab9 promoter act | ELG1 genotoxic | Luc counter | SMN2 splice enh | NPC1 promoter act
CN(C)c1cccc(NC(=O)c2ccco2)c1 | -17% | 6% | 6% | -5% | 26% | 19%
COc1ccc(-c2ccc(SCC(=O)Nc3nnc(C)s3)nn2)cc1 | 1.3µM* | ? | 8% | -12% | ? | 6%
COc1ccc(S(=O)(=O)NCC(c2ccco2)S(=O)(=O)c2cccs2)cc1F (stereo unspecified) | 0% | . | . | . | . | .
CCCOc1cccc(C(=O)Nc2ccc(-c3nc4ccccc4o3)cc2)c1 | 3% | . | . | . | 28% | .
Cc1nc2ccc(Cl)cc2nc(C)/c1=N\O | ? | 5% | 18µM* | 2% | -8% | 0%
O=C1c2ccccc2-c2nc3ccccc3cc21 | 2.1µM* | 5µM* | ? | . | . | 3.5µM*
O=C(CCC(=O)OCC(=O)c1ccc(Br)cc1)NC1CCCCC1 | ? | 5% | -1% | -1% | -8% | -1%
S=C(Nc1ccc(Br)cc1)N1CCN(C2CCCCC2)CC1 | 7% | -9% | -1% | 3% | -15% | 0%
O=C(CSc1cccc[n+]1[O-])Nc1cc(Cl)ccc1[N+](=O)[O-] | . | . | 1% | . | . | .
Cc1c(Cl)c(S(N)(=O)=O)cc2c1=NC=NS=2(=O)O | . | . | . | -2%[7.66 µM] | -2%[9.22 µM] | .
COc1ccccc1NC(=O)N1c2ccccc2Sc2ccccc21 | -19% | . | . | . | ? | .
CCCCNc1c(-c2ccc(SC(C)CC)c(OC)c2)nc2ccc(C)cn12 (stereo unspecified) | 8.5µM* | -1% | -6% | . | . | 0%
Cc1[nH]c2ccccc2c1C(=O)C(=O)NC1CC1 | 9.5µM* | 1.3µM* | ? | . | . | ?
O=C(/C=C/c1ccc2ccccc2n1)c1cc(Br)ccc1O | 8.5µM* | 6% | 12% | . | . | 0%
NCc1cccc(CNc2ccc([N+](=O)[O-])cc2C(N)=O)c1 | -2% | 3.2µM* | ? | . | . | ?
COc1cccc(/C=C2\SC(=O)N(CC(=O)NCCCn3ccnc3)C2=O)c1 | 24µM* | -1% | 5% | . | . | 3%
Cc1ccc(CSc2nc3ccncc3[nH]2)cc1 | 2.7µM* | ? | ? | 11µM* | 7.1µM* | ?
CCOC(=O)c1cnn2c(N)c(C#N)cnc12 | 7% | -2% | 6% | 2% | 19% | 4%
Cc1ccc(-n2ncc3c(NC4CCCCC4)ncnc32)cc1C | 0.6µM* | . | . | . | . | .
O=C(Nc1ccon1)c1cc(-c2ccccc2)nc2ccccc12 | -12% | 0% | -5% | 1% | -8% | 0%
O=C(O)COc1ccc(NC(=O)c2ccc3c(c2)C(=O)N(Cc2ccccc2)C3=O)cc1 | 17µM* | -5% | -1% | . | . | -1%
COc1ccc(-c2csc(Nc3ccccn3)n2)cc1OC | 6.7µM* | 2µM* | 2.3µM* | . | . | 1.8µM*
CCOc1ccc(CCNC(=O)c2ccc3[nH]c(C)c(C)c3c2)cc1 | -19% | . | . | . | . | .
COc1ccccc1CCNC(=O)C(=O)NCC(c1ccco1)S(=O)(=O)c1ccccc1 (stereo unspecified) | -9% | . | . | . | . | .
COc1ccc(-c2cc(-c3ccccc3)no2)cc1 | 0.38µM* | 0.4µM* | ? | . | . | 0.5µM*
SMILES | FLuc modulator | Rab9 promoter act | ELG1 genotoxic | Luc counter | SMN2 splice enh | NPC1 promoter act
CC(=O)c1ccc(NC(=O)/C(Cl)=C/c2ccccc2)cc1 | 0.95µM* | 4µM* | 8.2µM* | -8% | ? | 3.5µM*
Clc1ccc2c(c1)[C@H]1OCC[C@H]1[C@@H](c1ccco1)N2 | 4.8µM* | ? | ? | -14% | 22µM* | ?
COC(=O)c1sccc1-c1ccc(/C=N/OC(=O)c2cccs2)o1 | 5.4µM* | 10% | 4% | . | . | 2%
O=C(c1cc(-c2cccc(Cl)c2)nc2ccccc12)N1CCCC1 | 17µM* | 4% | -6% | . | . | -4%
Oc1ccccc1/C=N/Nc1nc2ccccc2o1 | 1.9µM* | -17% | 9.2µM* | . | . | -15%
CCOc1ccc(Nc2cc(C)nc3nncn23)cc1 | -8% | . | . | . | 16% | .
Cc1[nH][nH]c(=O)c1C(c1ccc(Br)cc1)c1c(C)[nH][nH]c1=O | 0% | 4% | -1% | . | . | -1%
O=C(CSc1nccn1-c1cccc(Cl)c1)Nc1ccc2c(c1)OCO2 | -4% | . | . | . | . | .
CCc1ccc(C2N3CC4(C)CN2CC(c2ccccc2)(C3)C4=O)cc1 (stereo unspecified) | 7% | . | . | . | -11% | .
COc1ccc2nc(NC(=O)c3cccs3)sc2c1 | 0.67µM* | 0.28µM* | ? | . | . | 0.32µM*
C[N+]1(Cc2ccccc2)CCC(C(=O)OCC2CCCC2)CC1 (stereo unspecified) | . | . | . | . | -10% | .
COc1ccc(-c2csc(Nc3ccc(C)cn3)n2)cc1 | -5% | -4% | 2% | -2% | . | -5%
Cc1cc(-c2ccc(C)c(S(=O)(=O)NCc3cccs3)c2)on1 | 0% | . | . | . | . | .
COC(=O)CSc1nnc(NC(=O)c2ccc3c(c2)OCO3)s1 | 0.54µM* | ? | 15µM* | . | . | 26%
Cc1cc2cc3c(cc2nc1SCC(=O)O)OCCO3 | 1% | 6% | 3% | 3% | -20% | 1%
S=C(Nc1ccccc1)c1ccccn1 | 8.5µM* | 2.8µM* | ? | -10% | ? | 3.5µM*
CCOc1ccc2nc(SC3CC(=O)N(c4ccc(OC)cc4)C3=O)sc2c1 (stereo unspecified) | ? | ? | 9% | -2% | 21% | 19%
O=C(O)c1cc(C2CC2)nn1-c1ccccc1 | 0% | 2% | 13% | 0% | 5% | -2%
COc1ccc(OC)c(NC(=O)c2ccc(Cl)cc2)c1 | ? | 3% | 2% | -2% | -2% | 1%
Cc1ccsc1/C=N\NC(=O)c1ccc2c(c1)OCO2 | 3.8µM* | 1.4µM* | ? | -18% | ? | 1.4µM*
COC(=O)c1cc(-c2cccs2)nn1-c1ccccc1 | -14% | -11% | -4% | -2% | 5% | -2%
CCC(Sc1nc2nccnc2c(=O)n1Cc1ccc(C)cc1)C(=O)NC1CCCCC1 (stereo unspecified) | 0% | . | . | . | . | .
Cc1ccc(NC(=O)COc2ccc3oc4c(c3c2)CCCC4)nc1 | 10%[2.3 µM] | -1% | 3% | -5% | 0% | 0%
COc1ccc(NC(=O)CCCc2nnc3n(C(C)C)c(=O)c4sccc4n23)cc1Cl | 3% | . | . | . | . | .
O=C(c1ccco1)N1CCCC(Nc2ccc3c(c2)OCCO3)C1 (stereo unspecified) | 24µM* | ? | ? | . | . | ?

Screening results deposited in PubChem by National Center for Advancing Translational Sciences (NCATS).
